Measurements from PubChem BioAssay (Tox21).
Records with an inconclusive call do not appear. Activity calls are given as the source filed them. Unless noted, the call rests on the fitted dose curve.

Tests used:
[1] = Nuclear factor erythroid 2-related factor 2/antioxidant responsive element (Nrf2/ARE) small molecule agonists: qHTS cell viability counter screen in human keratinocytes (AID 1919968; active means well fitted curve in the direction sought with a large enough effect in the repeat runs; an effect the other way counts as inactive or inconclusive; further: nearly all actives have a fitted effect of over 55% in size)
Summary of the method: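 After a 5 h attachment period, ARE-reporter keratinocytes were dosed with compounds in DMSO and then cultured 23 h at 37 C. Cell viability came from CellTiter-Fluor signal read after a further 1 h.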

[2] = Nuclear factor erythroid 2-related factor 2/antioxidant responsive element (Nrf2/ARE) small molecule agonists: luciferase reporter gene qHTS assay in human keratinocytes (AID 1919969); further: nearly all actives have a fitted effect of over 35% in size
[3] = biological target: Gonadotropin-releasing hormone receptor (Homo sapiens) (UniProt P30968); assay: Human gonadotropin-releasing hormone receptor (GnRHR) small molecule agonists, calcium flux assay in GnRHR-HEK293 cells (AID 1920063); further: nearly all actives have a fitted effect of over 35% in size
Sequence of Gonadotropin-releasing hormone receptor (Homo sapiens) (P30968 whole entry, looked up): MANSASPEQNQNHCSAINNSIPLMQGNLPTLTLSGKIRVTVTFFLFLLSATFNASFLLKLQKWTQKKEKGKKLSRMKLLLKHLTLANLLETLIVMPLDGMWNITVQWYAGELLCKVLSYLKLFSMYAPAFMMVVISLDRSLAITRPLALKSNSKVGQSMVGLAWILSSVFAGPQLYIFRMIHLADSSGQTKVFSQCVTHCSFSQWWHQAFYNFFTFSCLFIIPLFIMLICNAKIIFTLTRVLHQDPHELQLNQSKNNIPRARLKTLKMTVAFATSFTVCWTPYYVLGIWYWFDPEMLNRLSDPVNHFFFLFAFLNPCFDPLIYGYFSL
Summary of the method: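 We seeded human GnRHR-expressing HEK293 cells for 18 hours, loaded them with calcium dye for an hour at 37 C, added test compounds, and recorded fluorescence intensity kinetically for three minutes.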

[4] = biological target: KiSS-1 receptor (Homo sapiens) (UniProt Q969F8); assay: Human kisspeptin (KISS1R) small molecule agonists, calcium flux assay in KISS1R-HEK293 cells (AID 1920064; active means well fitted curve in the direction sought with a large enough effect in the repeat runs; an effect the other way counts as inactive or inconclusive)
Sequence of KiSS-1 receptor (Homo sapiens) (Q969F8 whole entry, looked up): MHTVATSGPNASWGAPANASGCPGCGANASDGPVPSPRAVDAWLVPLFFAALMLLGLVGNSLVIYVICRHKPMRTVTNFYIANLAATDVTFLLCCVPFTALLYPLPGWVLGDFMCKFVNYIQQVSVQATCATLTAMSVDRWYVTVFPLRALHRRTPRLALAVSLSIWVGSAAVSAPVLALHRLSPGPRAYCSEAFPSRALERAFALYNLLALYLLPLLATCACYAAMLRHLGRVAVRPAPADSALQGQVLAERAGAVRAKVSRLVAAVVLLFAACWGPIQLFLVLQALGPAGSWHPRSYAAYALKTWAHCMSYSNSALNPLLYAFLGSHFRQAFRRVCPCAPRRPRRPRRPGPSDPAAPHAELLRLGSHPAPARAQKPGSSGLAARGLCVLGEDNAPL
Summary of the method: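 Kinetic calcium assay, 1 s sampling over 3 min at Ex/Em 480/540, in HEK293 cells engineered with human KISS1R; compounds delivered in DMSO after 1 h dye loading.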

[5] = G protein-coupled receptor (GPCR) small molecule agonists, calcium flux assay: HEK293 wild type cell line counter screen (AID 1920065)
Summary of the method: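 Calcium-sensitive dye, loaded 1 h at 37 C into cells cultured 18 h, reports compound-evoked calcium release as fluorescence (Ex/Em 480/540), measured over 3 min. Agonist mode; 15-point titrations, triplicate.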

[6] = p53 small molecule agonists, cell-based qHTS assay with human liver microsomes (AID 1963577)
Summary of the method: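 p53RE-bla cells, 4,000/well, compound added after 5 h, with human liver microsomes 0.5 mg/mL and NADPH 0.5 mg/mL final; 16 h at 37 C, then LiveBLAzer 2 h RT, fluorescence.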

[7] = p53 small molecule agonists, cell-based qHTS assay with rat liver microsomes (AID 1963578)
Summary of the method: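 p53RE-bla cells, 4,000/well, pre-incubated 5 h, then given compounds plus rat liver microsomes (0.5 mg/mL final) and NADPH (0.5 mg/mL final). Incubation 16 h at 37 C; beta-lactamase reporter read by LiveBLAzer fluorescence after 2 h at room temperature.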

[8] = p53 small molecule agonists, cell-based qHTS assay with human liver microsomes: qHTS cell viability counter screen (AID 1963579); further: nearly all actives have a fitted effect of over 45% in size
Summary of the method: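 p53RE-bla cells, 4,000/well, dosed 5 hours after plating, with human liver microsomes (0.5 mg/mL final) plus NADPH (0.5 mg/mL final), 16 hours at 37 C. Viability read as CellTiter-Glo luminescence after 30 min at room temperature.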

[9] = p53 small molecule agonists, cell-based qHTS assay with rat liver microsomes: qHTS cell viability counter screen (AID 1963580); further: nearly all actives have a fitted effect of over 45% in size
Summary of the method: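 HCT-116 p53RE-bla, 4,000 cells/well, 5 h pre-incubation; cpd + rat liver microsomes 0.5 mg/mL + NADPH 0.5 mg/mL (final); 16 h, 37 C; CellTiter-Glo, 30 min RT; luminescence.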

[10] = p53 small molecule agonists, cell-based qHTS assay: qHTS cell viability counter screen (AID 1963581); further: nearly all actives have a fitted effect of over 45% in size
Summary of the method: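 Following 5 h attachment, HCT-116 p53RE-bla cells took up compound for 16 h at 37 C; the reporter was read with B/G FRET substrate (2 h RT), and viability then via CellTiter-Glo ATP luminescence.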

[11] = p53 small molecule agonists, cell-based qHTS assay (AID 1963582; active means well fitted activation curve with a large enough effect in the signal ratio in the repeat runs, not every such curve was filed as active; the % refers to the signal ratio)
Summary of the method: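 In this cell-based concentration-response screen, a p53 response element drives beta-lactamase; cells received DMSO-borne compounds after 5 h culture and were incubated a further 16 h before FRET substrate development.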

[12] = biological target: 5-hydroxytryptamine receptor 2A (Homo sapiens) (UniProt P28223); assay: 5-hydroxytryptamine receptor 2A (HTR2A) small molecule antagonists, cell-based qHTS assay (AID 1963586); further: nearly all actives have a fitted effect of over 45% in size
Sequence of 5-hydroxytryptamine receptor 2A (Homo sapiens) (P28223 whole entry, looked up): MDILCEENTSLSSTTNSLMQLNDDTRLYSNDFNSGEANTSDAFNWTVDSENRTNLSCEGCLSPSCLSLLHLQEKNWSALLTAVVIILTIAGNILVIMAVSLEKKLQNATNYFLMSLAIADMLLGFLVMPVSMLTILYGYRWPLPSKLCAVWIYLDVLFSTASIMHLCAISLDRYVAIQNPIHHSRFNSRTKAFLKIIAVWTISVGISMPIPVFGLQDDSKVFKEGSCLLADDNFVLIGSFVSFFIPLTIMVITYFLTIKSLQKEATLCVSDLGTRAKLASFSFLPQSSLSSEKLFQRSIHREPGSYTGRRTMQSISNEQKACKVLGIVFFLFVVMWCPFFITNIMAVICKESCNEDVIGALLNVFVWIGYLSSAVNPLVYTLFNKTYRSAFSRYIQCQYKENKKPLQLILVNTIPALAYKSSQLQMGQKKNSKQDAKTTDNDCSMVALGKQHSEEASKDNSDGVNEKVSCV
Summary of the method: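 Antagonist-mode intracellular calcium assay: DOI (4 nM) added after 5 min compound pre-incubation at room temperature to dye-loaded HTR2A-CHO cells. Fluorescence followed for 3 min, sampled every second.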

[13] = biological target: 5-hydroxytryptamine receptor 2A (Homo sapiens) (UniProt P28223); assay: 5-hydroxytryptamine receptor 2A (HTR2A) small molecule agonists, cell-based qHTS assay (AID 1963587); further: nearly all actives have a fitted effect of over 30% in size
Summary of the method: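 Kinetic calcium-flux fluorescence (2 min, 1 sec intervals) after compound addition in agonist mode. HTR2A-CHO cells were cultured 18 h, then dye-loaded 1 h at 37 C.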

[14] = biological target: Muscarinic acetylcholine receptor M1 (Homo sapiens) (UniProt P11229); assay: Cholinergic receptor muscarinic 1 (CHRM1) small molecule antagonists, cell-based qHTS assay (AID 1963588); further: nearly all actives have a fitted effect of over 40% in size
Sequence of Muscarinic acetylcholine receptor M1 (Homo sapiens) (P11229 whole entry, looked up): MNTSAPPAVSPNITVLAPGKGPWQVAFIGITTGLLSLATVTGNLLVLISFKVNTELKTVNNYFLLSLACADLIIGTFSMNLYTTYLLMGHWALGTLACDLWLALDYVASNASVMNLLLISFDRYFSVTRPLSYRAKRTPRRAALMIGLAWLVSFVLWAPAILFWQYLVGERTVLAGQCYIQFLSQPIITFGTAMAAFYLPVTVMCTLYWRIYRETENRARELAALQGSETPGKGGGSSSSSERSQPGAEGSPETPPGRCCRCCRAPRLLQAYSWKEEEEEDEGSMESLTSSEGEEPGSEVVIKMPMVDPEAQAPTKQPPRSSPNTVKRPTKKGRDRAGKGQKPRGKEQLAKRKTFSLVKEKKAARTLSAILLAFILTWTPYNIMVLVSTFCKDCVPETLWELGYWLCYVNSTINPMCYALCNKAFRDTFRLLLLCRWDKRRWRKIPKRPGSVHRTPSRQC
Summary of the method: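 CHRM1-CHO calcium-flux assay, antagonist mode. Cells were seeded 18 h, dye-loaded 1 h at 37 C and given compound for 5 min at RT, then acetylcholine was added at 50nM. FDSS fluorescence was read 3 min; 15 concentrations, three runs.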

[15] = cAMP Responsive Elements (CRE) small molecule agonists, cell-based qHTS assay (AID 1963590)
Summary of the method: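 A CRE-responsive beta-lactamase reporter in HEK 293T cells was used. Treatment ran 3 h at 37 C; detection used LiveBLAzer B/G FRET substrate for 2 h at room temperature.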

[16] = cAMP Responsive Elements (CRE) small molecule antagonists, cell-based qHTS assay (AID 1963591; active means well fitted inhibition curve with a large enough effect in the signal ratio in the repeat runs, not every such curve was filed as active; the % refers to the signal ratio)
Summary of the method: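 HEK293T cells carrying a CRE-driven beta-lactamase reporter receive compound and NKH477 (0.25 uM final) for 3 h. Fluorescence from LiveBLAzer B/G FRET substrate is read after 2 h at room temperature.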

[17] = biological target: Beta-2 adrenergic receptor (Homo sapiens) (UniProt P07550); assay: Adrenergic beta2 receptor (ADRB2) small molecule antagonists, cell-based qHTS assay (AID 1963592); further: series mostly up to about 92 µM; nearly all actives have a fitted effect of over 50% in size
Sequence of Beta-2 adrenergic receptor (Homo sapiens) (P07550 whole entry, looked up): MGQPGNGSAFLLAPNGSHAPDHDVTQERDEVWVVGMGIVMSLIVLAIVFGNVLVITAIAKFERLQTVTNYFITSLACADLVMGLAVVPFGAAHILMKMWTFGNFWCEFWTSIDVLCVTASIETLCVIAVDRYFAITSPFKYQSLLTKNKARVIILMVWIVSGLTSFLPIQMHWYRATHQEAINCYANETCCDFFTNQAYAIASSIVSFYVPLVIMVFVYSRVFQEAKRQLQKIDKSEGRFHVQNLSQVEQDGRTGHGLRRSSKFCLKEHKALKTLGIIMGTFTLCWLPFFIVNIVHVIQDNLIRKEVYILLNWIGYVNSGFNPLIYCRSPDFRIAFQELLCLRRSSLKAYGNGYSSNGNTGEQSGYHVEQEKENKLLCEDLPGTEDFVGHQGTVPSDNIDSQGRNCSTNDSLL
Summary of the method: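 Cells (CHO, stable ADRB2 overexpression) incubated 18-20hr at 37C; compounds added from DMSO; agonist mix (1nM isoproterenol, 100uM IBMX, 25uM Ro-20-1724) added; 0.5hr RT; d2-cAMP and anti-cAMP-cryptate added; 1hr RT; 665/615 nm read.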

[18] = biological target: Muscarinic acetylcholine receptor M1 (Homo sapiens) (UniProt P11229); assay: Cholinergic receptor muscarinic 1 (CHRM1) small molecule agonists, cell-based qHTS assay (AID 1963589); further: nearly all actives have a fitted effect of over 35% in size
Summary of the method: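 Measures agonist-induced intracellular calcium rise. Stable human CHRM1 CHO line, 1 h dye load at 37 C, compounds from DMSO, kinetic fluorescence read.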

[19] = biological target: D(2) dopamine receptor (Homo sapiens) (UniProt P14416); assay: Dopamine D2 receptor (DRD2) small molecule agonists, cell-based qHTS assay (AID 1963594); further: nearly all actives have a fitted effect of over 35% in size
Sequence of D(2) dopamine receptor (Homo sapiens) (P14416 whole entry, looked up): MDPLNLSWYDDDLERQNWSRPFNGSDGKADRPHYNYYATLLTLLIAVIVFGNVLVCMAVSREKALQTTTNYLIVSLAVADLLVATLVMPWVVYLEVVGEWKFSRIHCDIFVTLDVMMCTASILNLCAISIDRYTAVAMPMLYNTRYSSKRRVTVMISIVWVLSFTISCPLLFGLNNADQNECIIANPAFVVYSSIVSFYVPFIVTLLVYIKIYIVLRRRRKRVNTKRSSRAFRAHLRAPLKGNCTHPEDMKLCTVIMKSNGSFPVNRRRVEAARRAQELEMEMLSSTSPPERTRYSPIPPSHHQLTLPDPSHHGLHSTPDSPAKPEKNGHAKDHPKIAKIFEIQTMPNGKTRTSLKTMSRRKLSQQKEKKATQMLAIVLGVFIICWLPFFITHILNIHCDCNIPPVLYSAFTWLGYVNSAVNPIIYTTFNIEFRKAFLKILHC
Summary of the method: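 cAMP accumulation in DRD2-HEK293 cells measured by HTRF after 1 h detection; compounds added 10 min before NKH477 (200nM […]) forskolin-analogue stimulation, 30 min at room temperature, with Ro20-1724 present at 0.1 mM final.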

[20] = biological target: D(2) dopamine receptor (Homo sapiens) (UniProt P14416); assay: Dopamine D2 receptor (DRD2) small molecule antagonists, cell-based qHTS assay (AID 1963595; active means well fitted inhibition curve with a large enough effect in the signal ratio in the repeat runs, with a control signal flat; the % refers to the signal ratio)
Summary of the method: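 Readout: HTRF cAMP, cAMP-d2 competing with cellular cAMP for anti-cAMP cryptate, read after 1 h. Cells: DRD2-HEK293. Conditions: 0.1 mM Ro20-1724, 12 nM quinpirole, 200 nM NKH477, 30 min RT.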

Measured: Potency

C/C=C(\C)C#N
inactive: [1] | [2] | [3] | [4] | [5] | [6] | [7] | [8] | [9] | [10] | [11] | [12] | [13] | [14] | [15] | [16] | [17]

C[N+]1(C)CCCC(OC(=O)C(O)(c2ccccc2)c2ccccc2)C1 (stereo unspecified)
inactive: [1] | [2] | [3] | [4] | [5] | [6] | [7] | [8] | [9] | [10] | [11] | [12] | [13] | [18] | [15] | [16] | [17] | [19] | [20]

O=C(/C=C/c1ccc(O)c(O)c1)O[C@@H]1C[C@](O)(C(=O)O)C[C@@H](O)[C@H]1O
inactive: [1] | [2] | [3] | [4] | [5] | [6] | [7] | [8] | [9] | [10] | [11] | [12] | [13] | [14] | [15] | [16] | [19]

CC(C)(O)c1ccc(CNC(=O)c2cccnc2Oc2ccc3nonc3c2)cc1
inactive: [1] | [2] | [3] | [4] | [5] | [6] | [7] | [8] | [9] | [10] | [11] | [12] | [13] | [14] | [18] | [17] | [20]

Nc1ccc(F)c([N+](=O)[O-])c1
inactive: [1] | [2] | [3] | [4] | [5] | [6] | [7] | [8] | [9] | [10] | [11] | [12] | [13] | [14] | [15] | [16] | [17] | [19] | [20]

CC(=O)Nc1ccc(N)cc1
inactive: [1] | [2] | [3] | [4] | [5] | [6] | [7] | [8] | [9] | [10] | [11] | [12] | [13] | [14] | [15] | [17] | [19] | [20]

COC(=O)[C@H]1[C@H]2C[C@@H]3c4[nH]c5cc(OC)ccc5c4CCN3C[C@H]2C[C@@H](OC(=O)COc2ccc(OC)cc2)[C@@H]1OC
inactive: [1] | [2] | [3] | [4] | [5] | [6] | [7] | [8] | [9] | [10] | [11] | [12] | [13] | [14] | [18] | [20]

O=C(OCC(O)CO)c1ccccc1Nc1ccnc2c(C(F)(F)F)cccc12 (stereo unspecified)
inactive: [1] | [2] | [3] | [4] | [5] | [6] | [7] | [8] | [9] | [10] | [11] | [12] | [13] | [14] | [18] | [17] | [19] | [20]
